This passage reports inhibition results from PubChem BioAssay AID1626 (SRMLSC, 2009).

About 2,000 (0.91%) of roughly 220,000 compounds were called active. Another 2% or so got no clear call; they are omitted. Rule as the data show it: inconclusive = inhibition above about 80% without an active follow-up result; inactive = below that; test concentration not stated here. Not all results are given here. Entries with a potency or affinity are not part of this list.

The assay is described as follows: M. tuberculosis H37Rv growth inhibitors, H37Rv strain (AID 1626).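 Also: bacteria incubated seven days before Alamar blue readout; 0% = bacteria only wells and 100% = bacteria with antibiotic wells.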 The conditions noted are these: hits give high values, concentration not given here.
As to `CC(=Nc1ccc2c(c1)nc(CO)n2C)C1=C(O)CC(C)(C)CC1=O`, the inhibition (as a rule, the drop in the measured response relative to a control, in per cent) was -0.93% (inactive).

As to `CC(=O)Nc1cccc(Oc2ncnc3scc(-c4ccccc4)c23)c1`, the inhibition is 1.97% (inactive).

For `Cc1cc(=O)oc2cc(Oc3ccc([N+](=O)[O-])cc3[N+](=O)[O-])ccc12`, the inhibition is 51% (inactive).

For `CCc1cc2c(C)cc(=O)oc2cc1Oc1ncccc1[N+](=O)[O-]`, the inhibition is 1.8% (inactive).

As for `Cc1cc(=O)oc2cc(Oc3ncccn3)ccc12`, the inhibition is -2.26% (inactive).

Consider `Cc1cc(=O)oc2cc(Oc3ccc(C(N)=O)cc3[N+](=O)[O-])ccc12`, for which the inhibition was -11.6% (inactive).

Turning to `CC(=O)Nc1cccc(Oc2ncnc3scc(-c4ccc(C)cc4)c23)c1`, the inhibition is 17.3% (inactive).

On to `O=C(COC(=O)CCSc1ccc(Cl)cc1)NCc1ccc(Cl)cc1`, for which the inhibition is 1.66% (inactive).

Consider `COc1ccc(CCC(=O)N/N=C\c2cccs2)cc1`, for which the inhibition was 36.8% (inactive).

As to `Cc1ccc(-c2csc3nc(C(C)C)oc(=O)c23)c(C)c1`, the inhibition was 14.9% (inactive).

Turning to `COc1cc(C2SC(C)C(=O)N2CCc2ccccc2)cc(OC)c1OC` (configuration not stated), the inhibition was 6.28% (inactive).

As for `O=C(N/C=C/c1ccccc1)Nc1ccc(Cl)cc1`, the inhibition was 7.4% (inactive).

With `CC(=O)c1ccc(OCC(=O)Nc2ccc3nc(C)sc3c2)cc1`, the inhibition is 56.8% (inactive).

In the case of `Cc1cccc(OCC(=O)Nc2ccc3nc(C)sc3c2)c1`, the inhibition was 89.5% (inactive).

Regarding `COc1ccc(OCC(=O)Nc2nc3ccc(NC(C)=O)cc3s2)cc1`, the inhibition is -3.22% (inactive).

In the case of `Cc1nc2ccc(NC(=O)COc3ccccc3C)cc2s1`, the inhibition is 52.7% (inactive).

As to `COc1cc(CC(=O)Nc2ccc3nc(C)sc3c2)cc(OC)c1OC`, the inhibition was -7.08% (inactive).

Regarding `Cc1nc2ccc(NC(=O)Cc3cccc(F)c3)cc2s1`, the inhibition was 0.69% (inactive).

Regarding `COc1ccc(CC(=O)Nc2ccc3nc(C)sc3c2)cc1OC`, the inhibition was 2.65% (inactive).

Take `Cc1nc2ccc(NC(=O)COc3ccccc3)cc2s1`: the inhibition was 83.5% (inactive).

With `CCC(C)(C)NC(=O)C(c1cccc(OC)c1)N(C(=O)c1ccn[nH]1)c1cccc(OC)c1` (configuration not stated), the inhibition is -8.88% (inactive).

In the case of `COCCNC(=O)c1cn(C)c2ccc(S(=O)(=O)N(C)C3CCCCC3)cc2c1=O`, the inhibition is -12% (inactive).

Regarding `COc1ccc(S(=O)(=O)N(CC(=O)N2CCN(C)CC2)c2ccccc2)cc1OC`, the inhibition is -11.1% (inactive).

With `CCC(CC)C1C(C#N)=C(N)Oc2cc(C)oc(=O)c21` (configuration not stated), the inhibition was -11.1% (inactive).

On to `Cc1cc2nnc(SCC(=O)NCC3CCCO3)n2c2ccccc12` (configuration not stated), for which the inhibition was -6.93% (inactive).

`Cc1ccc(-c2csc(/C(C#N)=C/Nc3ccccc3SC(F)(F)F)n2)c(C)c1`: the inhibition is -7.14% (inactive).

Regarding `COc1cc(C2c3c(oc4ccccc4c3=O)C(=O)N2Cc2cccnc2)cc(OC)c1OC` (configuration not stated), the inhibition is 1.59% (inactive).

`CCN(C(=O)CN1c2ccccc2CC1C)c1c(N)n(Cc2ccccc2)c(=O)[nH]c1=O` (configuration not stated): the inhibition is 3.3% (inactive).

With `CC(=O)c1cccc(NC(=O)C2CC(=O)N(Cc3ccccc3)C2)c1` (configuration not stated), the inhibition is -1.4% (inactive).

Turning to `CSc1nc2ccc(NC(=O)C3CC(=O)N(Cc4ccco4)C3)cc2s1` (configuration not stated), the inhibition is 7.1% (inactive).

Regarding `O=C(NNS(=O)(=O)c1ccccc1C(F)(F)F)c1cccc(S(=O)(=O)Nc2ccccc2Cl)c1`, the inhibition is 5.57% (inactive).

`CC(C)CNS(=O)(=O)c1ccc(CCC(=O)N2CCN(c3ccccc3)CC2)cc1`: the inhibition was 0.62% (inactive).

For `Nc1c(C(=O)NCC2CCCO2)sc2nc3c(c(-c4ccco4)c12)CC/C3=C\c1ccco1` (configuration not stated), the inhibition is -3.62% (inactive).

Regarding `O=[N+]([O-])c1cc(S(=O)(=O)C(F)(F)F)ccc1N1CCN(c2ccccc2)CC1`, the inhibition was 26.1% (inactive).

As to `O=[N+]([O-])c1cc(S(=O)(=O)Nc2ccccc2)ccc1N1CCN(c2ccc(O)cc2)CC1`, the inhibition was 3.41% (inactive).

Consider `CC(C)c1nc2sc3c(NCc4ccccc4)ncnc3c2c2c1COC(C)(C)C2`, for which the inhibition was -2.03% (inactive).

Regarding `Cc1ccc(N/C(N)=N/c2nc3c(c(=O)[nH]2)CCCC3)c(C)c1`, the inhibition is 6.84% (inactive).

For the molecule `COc1ccc(C)cc1N/C(N)=N/c1nc(C)cc(C)n1`, the inhibition was -4.57% (inactive).

Take `S=C1NC2(CCCCC2)Cc2ccccc21`: the inhibition was 4.66% (inactive).

On to `Cc1sc2nc(-c3cccnc3)[nH]c(=O)c2c1-c1ccccc1`, for which the inhibition is -0.42% (inactive).

As for `Cc1ccccc1/C=C1\CCCc2ccccc2C1=O`, the inhibition is 5.73% (inactive).

Turning to `CCc1ccc(/C=C(\C)C(=O)c2c(C)cc(C)[nH]c2=O)cc1`, the inhibition was 5.72% (inactive).

As for `COc1cccc(/C=c2\s/c(=C/C(=O)c3ccc(C)cc3)[nH]c2=O)c1OC`, the inhibition is 17.8% (inactive).

`CC(C)(C)C(=O)/C=c1\[nH]c(=O)/c(=C\c2ccc(C#N)cc2)s1`: the inhibition was 75.3% (inactive).

For the molecule `COc1ccc(/C=C2\SC(c3ccc(C)cc3)=NC2=O)cc1OC`, the inhibition was -10.8% (inactive).

With `CC(C)(C)C(=O)/C=c1\[nH]c(=O)/c(=C\c2ccccc2F)s1`, the inhibition was 79.9% (inactive).

For `COc1ccc(C=C2C(=O)c3ccccc3C2=O)cc1O`, the inhibition is 1.77% (inactive).

Regarding `COc1cc(/C=c2\s/c(=C\C(=O)C(C)(C)C)[nH]c2=O)cc(OC)c1OC`, the inhibition was 66.3% (inactive).

For `Cc1ccc(C2NC(=O)CCC2[N+](=O)[O-])cc1` (configuration not stated), the inhibition is 1.52% (inactive).

On to `NS(=O)(=O)c1ccc(NC(=O)C(Sc2ccccc2)c2ccccc2)cc1` (configuration not stated), for which the inhibition was 2.33% (inactive).

On to `COc1cccc(CNC(=O)c2ccc3nc[nH]c3c2)c1`, for which the inhibition was -1.98% (inactive).

Take `O=C(COc1ccc(Br)cc1)NCc1cn2ccccc2n1`: the inhibition is -2.73% (inactive).

With `NC1=NC(=O)/C(=C\C=C\c2ccccc2)S1`, the inhibition is 2.56% (inactive).

Consider `CCCOc1ccc(/C=N/NC(=O)C(C)Sc2ccccn2)cc1OCC` (configuration not stated), for which the inhibition was 4.45% (inactive).

`COc1cccc(/C=c2\s/c(=C\C(=O)C(C)(C)C)[nH]c2=O)c1`: the inhibition is 8.13% (inactive).

As to `Cc1cccc(/C=C2\CS/C(=C\c3cccc(C)c3)C2=O)c1`, the inhibition is -5.7% (inactive).

Take `Cc1cc(NC(=O)C(=O)c2cn(C)c3ccccc23)no1`: the inhibition is -4.05% (inactive).

For `CCC(=O)Nc1cccc(C2=NOC3(C2)C[C@@H](C(N)=O)N(C(=O)C2(C)CC2)C3)c1` (some centres not stated), the inhibition was -7.53% (inactive).

On to `O=C(COC(=O)c1ccc(Br)cc1)NCCN1C(=O)CSC1=O`, for which the inhibition is -0.22% (inactive).

Consider `O=C(CN1C(=O)c2cccc3cccc1c23)Nc1ccccc1C(=O)NCc1ccco1`, for which the inhibition is -8.25% (inactive).

As to `COc1ccc(C2C(C(=O)Nc3ccc4c(c3)OCCO4)c3ccccc3C(=O)N2C)cc1` (configuration not stated), the inhibition is -5.2% (inactive).

As to `CC1=C(C(=O)Nc2ccccc2C)C(c2cccs2)NC(=S)N1` (configuration not stated), the inhibition is -1.29% (inactive).

Regarding `O=S(=O)(c1ccc(F)cc1)c1snnc1-c1ccccc1`, the inhibition was -0.36% (inactive).

On to `O=S(=O)(c1ccc(Cl)cc1)c1snnc1-c1ccccc1`, for which the inhibition is -9.09% (inactive).

In the case of `O=C(CNC(=S)N(Cc1ccccc1F)C1CCCCC1)NC1CC1`, the inhibition was -3.6% (inactive).

Turning to `O=C(Nc1ccc2sccc2c1)c1ccc(Cl)s1`, the inhibition is 59.4% (inactive).

With `Cc1ccc(/C=C/C(=O)Nc2ccc([N+](=O)[O-])cc2)o1`, the inhibition is 6.87% (inactive).

For `O=C(O)/C=C/c1ccc([N+](=O)[O-])o1`, the inhibition is 7.14% (inactive).

For the molecule `CCOC(=O)/C=c1\s/c(=C(\C#N)C(N)=O)n(-c2ccccc2)c1=O`, the inhibition is 2.26% (inactive).

Take `COc1cc(/C=N/NC(=O)c2cnccn2)cc(OC)c1OC`: the inhibition is -6.81% (inactive).

In the case of `CC1(C)CCCC2=C1CC1C(=O)N(N)C(=O)C1C2` (configuration not stated), the inhibition is 2.05% (inactive).

As to `Cc1ccc(Nc2ccc(C(=O)O)cc2N)cc1`, the inhibition is -7.86% (inactive).

For the molecule `Cc1ccc(Nc2ccccc2)cc1`, the inhibition was 6.23% (inactive).

Take `COc1ccc(Nc2ccc(OC)cc2)cc1`: the inhibition is 47% (inactive).

Consider `Nc1ccccc1Nc1cccc(C(F)(F)F)c1`, for which the inhibition is 6.41% (inactive).

Regarding `COc1ccc(Nc2cccccc2=O)cc1`, the inhibition is 1.3% (inactive).

Consider `c1ccc(Nc2cccc3c(Nc4ccccc4)cccc23)cc1`, for which the inhibition is -3.47% (inactive).

`FC(F)(F)c1nc2ccccc2nc1N/N=C/c1c(Cl)cccc1Cl`: the inhibition is 9.85% (inactive).

On to `COCCN(C(=S)Nc1ccc(C)cc1C)C(C)c1ccco1` (configuration not stated), for which the inhibition was -7% (inactive).

For the molecule `CSc1ncccc1C(=O)OCC(=O)c1ccccc1Br`, the inhibition is -4.85% (inactive).

For the molecule `CCOC(=O)c1cc(NC(=O)N2CCOCC2)c(C)nc1C`, the inhibition was -1.72% (inactive).

As to `CC(C)CNc1cc(N2CCCC2)ccc1[N+](=O)[O-]`, the inhibition is 4.85% (inactive).

For `CCCCCSc1nc2c(c(=O)[nH]c(=O)n2C)n1C`, the inhibition is 11.1% (inactive).

On to `C/C(=C\C(=O)c1ccc(Br)cc1)NCc1ccc(C)cc1`, for which the inhibition was 4.34% (inactive).

As for `CCOc1cc(S(=O)(=O)N2CCOCC2)ccc1F`, the inhibition was -1.04% (inactive).

Take `CC(C)[C@H](NS(=O)(=O)/C=C/c1ccccc1)C(=O)OCC(=O)NC(N)=O`: the inhibition was 0.26% (inactive).

Regarding `CC(Cn1cnc2ccccc21)C(=O)O` (configuration not stated), the inhibition was -0.91% (inactive).

Take `Cc1cc(C)c(C(=O)Nc2ccc(C)c(C)c2)c(CC(C)(C)C(=O)O)c1`: the inhibition is -5.76% (inactive).

Regarding `CC(NC(=O)COC(=O)/C=C/c1cccc(C(F)(F)F)c1)c1ccccc1` (configuration not stated), the inhibition was 5.27% (inactive).

As to `O=C1N=C(N2CCN(c3ccccc3)CC2)SC1Cc1ccccc1` (configuration not stated), the inhibition was 1.7% (inactive).

`O=C(Nc1ccccc1)N1CCCC1c1cccs1` (configuration not stated): the inhibition was -1.63% (inactive).

Consider `Cc1nc(NC(=O)CSc2ccc(-c3nc4ccccc4[nH]3)cn2)sc1C`, for which the inhibition was -0.38% (inactive).

Regarding `Cc1ccc2nc(-c3ccc(SCC(=O)Nc4nc(C)cs4)nc3)[nH]c2c1`, the inhibition was 0.98% (inactive).

In the case of `CCc1nnc(NC(=O)CSc2ccc(-c3nc4ccccc4[nH]3)cn2)s1`, the inhibition is -3.06% (inactive).

Turning to `Cc1cc2nc(-c3ccc(SCC(=O)NC(C)C)nc3)[nH]c2cc1C`, the inhibition was 1.74% (inactive).

As to `Cc1ccc2nc(-c3ccc(SCC(=O)O)nc3)[nH]c2c1`, the inhibition is 4.36% (inactive).

As for `CC(=O)CSc1ccc(-c2nc3cc(C)c(C)cc3[nH]2)cn1`, the inhibition was 11.7% (inactive).
